The values below come from PubChem BioAssay (NCI).

Several values for one entry are separate records, joined by “and”; a condition that tells them apart may be missing. Identical values can stand only once. About 83,000 compounds went through this panel and 20% of them were active in at least one assay; those are over-represented in the sample as a whole.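 Negative percent growth values reflect cell death: -40 means 40% of the cells present at the start died, and -100 means all died.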 Activity calls are given as the source filed them.

This experiment concerns HCT-15 colon. Description: NCI-60 one-dose screen, 48 h (100 = growth as untreated, 0 = no growth, -100 = all killed). The following applies: 10 µM unless noted. As for the experimental part: Growth inhibition of the HCT-15 human tumor cell line is measured as a screen for anti-cancer activity. Cells are grown in 96 well plates and exposed to the test compound for 48 hours. Compounds are tested at a single concentration, which is 10^-5 M for most compounds. The reported endpoint is percent growth (GI% or GIPRCNT), where numbers from 0 - 100% represent growth inhibition, and numbers from -100% - 0 represent cell death. For example, a value of 40 represents 60% growth inhibition. A value of 0 means no net growth occurred over the course of the experiment. A value of -40 indicates 40% of cells at the beginning of the experiment died by the end of the experiment. A value of -100 means all cells are dead at the end of the experiment.
NCI-60 Human Tumor Cell Lines Screen was performed using the standard one-dose NCI protocol, which is described in more detail at https://dtp.cancer.gov/discovery_development/nci-60/default.htm.
Compounds with GIPRCNT values below 10 were considered active. Activity score was based on GIPRCNT using the following formula: […]
Score is 0 for GIPRCNT values of 100 or above, 50 for GIPRCNT values of 0, and 100 for GIPRCNT values of -100.
Turning to `COc1c(O)cc2c(c1OC)-c1ccc(SC)c(=O)cc1C(NC(C)=O)CC2` (stereo not given), the growth is -40.6% (active). Take `CNC(=O)Oc1ccc(Cl)cc1SSc1cc(Cl)ccc1OC(=O)NC`: the growth is 72.7% (inactive). For `O=c1c2ccccc2nc(-c2ccccc2Cl)n1-c1nnc(C(F)(F)F)s1` the value was 21.1% (inactive). Regarding `NC(=O)Oc1cc(OC(N)=O)cc(N(CCCl)CCCl)c1`, the growth is 68.9% (inactive). The value for `O=C(CCCN1CCC2(CC1)C(=O)NCN2c1ccccc1)c1ccc(F)cc1` was 100% (inactive) and 78.4% (inactive); that for `CNC(=O)CCl` was 101% (inactive).

For the molecule `CN(C)[C@@H]1C(=O)C(C(N)=O)=C(O)[C@@]2(O)C(=O)C3=C(O)c4c(O)ccc(Cl)c4[C@@](C)(O)[C@H]3C[C@@H]12`, the growth was 89.6% (inactive) and 105% (inactive). For `CC[C@H](C)[C@H](NC(=O)[C@H]1CCCCN1C)C(=O)N(C)[C@H](C(=O)NC12CC(C(=O)N[C@@H](Cc3ccccc3)C[C@H](C)C(=O)OC)(C1)C2)C(C)C` the value was 101% (inactive); for `O=[N+]([O-])c1ccc2scc3c4ccccc4nc-3c2c1`, -36.7% (active); for `O=S1(=O)OCCO1`, 99% (inactive).

Consider `O=C/C=C/c1ccco1`, for which the growth is 106% (inactive). For `CCN1C(=O)NC(=O)C(C)(N2C(=O)c3c(F)c(F)c(F)c(F)c3C2=O)C1=O` (stereo not given) the value was 5.26% (active); for `COc1ccc(N(CC(=O)NCCC[Te]c2ccccc2)C(=O)c2ccccc2)cc1`, 9.28% (active); for `CCCCCCCCCCCCCCCC[N+](C)(C)Cc1ccccc1`, 64% (inactive) and 42% (inactive). For `CCCCS(=O)(=O)Cl` the value was 108% (inactive); for `C[C@]12CCc3sc(Nc4ccc(OC(F)(F)F)cc4)nc3C1=CC[C@@H]1[C@@H]2CC[C@]2(C)C(=O)CC[C@@H]12`, 38.3% (inactive); for `Cc1ccc(N2CCN(CCC#N)CC2)cc1`, 97.2% (inactive). For `C[C@@]12CCCc3coc(c31)C(=O)c1cc3c(cc12)C(=O)C1=C(NCCS1(=O)=O)C3=O` the value was 8.66% (active). Consider `Clc1ccc(COC(Cn2ccnc2)c2ccc(Cl)cc2Cl)c(Cl)c1` (stereo not given), for which the growth was 41.9% (inactive) and 46.2% (inactive). For `O=c1[nH]c(=O)[nH]c(=O)[nH]1` the value was 160% (inactive); for `O=C1c2ccccc2C(=O)N1N1CC1c1ccccc1` (stereo not given), 101% (inactive); for `CCCN1C(=O)NC(=O)C(CC)(N2C(=O)c3c(F)c(F)c(F)c(F)c3C2=O)C1=O` (stereo not given), -51.8% (active). The value for `CCOC(=O)c1ccccc1C(=O)OCC` was 93.8% (inactive). For `COc1ccc2c(c1)C1(C)CCN(C)CC(C1)C2O` (stereo not given) the value was 97.6% (inactive); for `c1ccc2c(c1)sc1ccccc12`, 103% (inactive). Turning to `O=c1[nH]c(=O)n(Cl)c(=O)n1Cl`, the growth was 111% (inactive) and 108% (inactive).

For the molecule `CCC(=O)C(CC(C)N1CCCCCC1)(c1ccccc1)c1ccccc1` (stereo not given), the growth was 87.2% (inactive). In the case of `OCCNC1CCCCC1`, the growth was 98.7% (inactive). For `COc1cc(/C=C\[N+](=O)[O-])ccc1OCc1ccccc1` the value was -11.7% (active); for `N#Cc1ccc(Cl)cc1`, 110% (inactive). `O=C1CN2CCC1CC2`: the growth is 97% (inactive).

For `O=C1NC(=O)C(=Cc2ccccc2)C(=O)N1`, the growth is 98.6% (inactive) and 106% (inactive). For `C[C@]12CCc3sc(Nc4ccc(F)cc4F)nc3C1=CC[C@@H]1[C@@H]2CC[C@]2(C)C(=O)CC[C@@H]12` the value was 7.76% (active); for `C=C1C(=O)OC2CC3(C)OC3C3OC3C3=CC(OC3=O)C12` (stereo not given), 46.4% (inactive) and 36% (inactive); for `CC1=CC(=O)CCC12CCOC2=O` (stereo not given), 98.7% (inactive). The value for `COC1C(O)CC(OC2CC(Oc3cc4cc5c(c(O)c4c(O)c3C)C(=O)[C@@H](OC3CC(OC4CC(OC6CC(C)(O)C(OC(C)=O)C(C)O6)C(O)C(C)O4)C(O)C(C)O3)[C@H]([C@H](OC)C(=O)[C@@H](O)[C@@H](C)O)C5)OC(C)C2OC(C)=O)OC1C` (stereo not given in full) was 1.5% (active); that for `Cc1c(C)c(N)c(C)c(C)c1N` was 34.8% (inactive); that for `CC1=C2[C@H]3OC(=O)[C@@H](C)[C@@H]3CC[C@@]2(C)C=CC1=O` was 95.3% (inactive).

For the molecule `COC(=O)[C@@H](C)C[C@H](Cc1ccccc1)NC(=O)c1cccc([C@@H](C[C@H](C(C)C)N(C)C(=O)[C@@H](NC(=O)[C@H]2CCCCN2C)C2CC2)OC(C)=O)n1`, the growth is 8.07% (active). The value for `O=C(O)C(F)F` was 106% (inactive).
